Measured values published in PubChem BioAssay (NCI).
About 83,000 compounds went through this panel and 20% of them were active in at least one assay; those are over-represented in the sample as a whole.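 Step 1: grow cells in 96-well plates. Step 2: add test compound at a single concentration. Step 3: incubate 48 h. Step 4: record percent growth.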 A number with no mark means an inactive call. Calls of active or inactive are those of the source. Rule for the calls: active = growth percent below 10; inactive = the rest.

Columns and labels:
Assay in all cases: NCI-60 one-dose screen, 48 h (100 = growth as untreated, 0 = no growth, -100 = all killed)
Settings in all cases: 10 µM
[1] = tested on: NCI-H23 lung
[2] = tested on: NCI-H226 lung
[3] = tested on: HOP-62 NSCLC
[4] = tested on: NCI-H460 lung
[5] = tested on: HOP-92 NSCLC
[6] = tested on: NCI-H522 lung
[7] = tested on: A549/ATCC NSCLC
[8] = tested on: 786-0 renal
[9] = tested on: COLO 205 colon

SMILES	growth [1]	growth [2]	growth [3]	growth [4]	growth [5]	growth [6]	growth [7]	growth [8]	growth [9]
Nc1ccc(/C=N/Nc2ccnc3c(O)cccc23)c2cccnc12	74.6%	84%	64.4%	25.9%	88.1%	41.3%	42.6%	50.7%	104%
C=CCNCCN1C(=O)c2ccc3c4c(ccc(c24)C1=O)C(=O)N(CCNCC=C)C3=O	-36.4% (active)	-51.6% (active)	-28.7% (active)	-39.3% (active)	-34.5% (active)	-79.7% (active)	-71.4% (active)	-2.95% (active)	-90.5% (active)
O=C(O)Cc1ccc(O)c(O)c1	103%	98.2%	99.3%	100%	109%	106%	102%	105%	103%
CCC(C)[C@H](NC(C)=O)C(=O)N[C@@H](CCCNC(=N)N)C(=O)N[C@@H](CCCCN)C(=O)N[C@@H](CC1CCC(O)CC1)C(=O)NC(C(=O)N[C@@H](CCSC)C(=O)N[C@@H](CCCNC(=N)N)C(=O)N[C@@]1(C)CCC/C=C\CCC[C@@](C)(C(=O)NC(C(=O)N[C@@H](CCC(=O)O)C(=O)N[C@@H](CC(C)C)C(=O)N[C@H](C(=O)N[C@@H](CCC(=O)O)C(N)=O)C(C)C)[C@@H](C)O)NC(=O)[C@H](CCC(N)=O)NC(=O)[C@H](CC(C)C)NC(=O)[C@H](CC(C)C)NC1=O)[C@@H](C)O (stereo partly specified)	106%	108%	108%	103%	103%	102%	96.3%	98.7%	89.9%
O=C(CN(C1CCCCC1)C1CCCCC1)Nc1ccc(S(=O)(=O)c2ccc(NC(=O)CN(C3CCCCC3)C3CCCCC3)cc2)cc1	-36.6% (active)	0.397% (active)	-21.4% (active)	-9.66% (active)	-86.7% (active)	-74.4% (active)	2.61% (active)	-82.7% (active)	-70.6% (active)
O=S(=O)(Oc1ccc(-c2ccc3sccc3c2)cc1)c1ccccc1	89%	92.5%	113%	103%	111%	87.3%	100%	100%	109%
COc1ccc(/C(C#N)=C/c2ccccc2OC)cc1	41.7%	64.8%	44.7%	20.9%	74.4%	5.02% (active)	36.2%	52.4%	14.2%
CC1CCCC(C(=O)O)C1C(=O)O (stereo unspecified)	98.1%	96.7%	87.7%	104%	86.1%	80.8%	78.3%	94%	102%
Cc1cc(=O)n2nnc3cc(Cl)c(Cl)cc3n12	95.6%	112%	111%	113%	101%	53.9%	104%	108%	-63.7% (active)
Cc1ccc(Cl)cc1NC(=O)CCl	74.2%	99.4%	108%	98.4%	92.1%	55.6%	89.9%	81.2%	110%
COc1cc(/C=C/c2cc(/C=C/c3ccc(O)c(OC)c3)n(C(=O)Nc3ccc(C)cc3)n2)ccc1O	-10.4% (active)	-0.891% (active)	11.6%	10.1%	-15.4% (active)	-19.3% (active)	4.71% (active)	-1.18% (active)	-25.8% (active)
Cc1cc(=O)n2nnc3cc(C(F)(F)F)ccc3n12	101%	115%	117%	114%	93.9%	97.4%	105%	104%	108%
COc1cc(OC)c2c(=O)c(O)c(-c3ccccc3)oc2c1	79.8%	69.3%	67.7%	53.5%	52%	72.5%	77.3%	70.8%	104%
N#CCc1csc(Cc2ccccc2)n1	97.2%	101%	104%	102%	117%	88.9%	95.1%	108%	117%
COc1cc(-c2nn(-c3ccc(NC(=O)NCCCNC(=O)c4ccccc4)cc3)cc2-c2ccncc2)ccc1Cl	28.8%	56.1%	41.5%	6.81% (active)	-0.43% (active)	3.7% (active)	26%	14.8%	-43.4% (active)
COc1cc(C(=O)n2nc(-c3cc(OC)c(OC)c(OC)c3)nc2N)cc(OC)c1OC	92.9%	98.7%	85.8%	103%	82%	82.1%	98.5%	96.6%	99.4%
C[C@@H](C[C@H](CCO)c1ccccc1)c1ccc2ccccc2c1	-65.1% (active)	-65.7% (active)	-55% (active)	-48.5% (active)	-95.6% (active)	-53.9% (active)	-81.4% (active)	-90.6% (active)	-86.9% (active)
O=C(NCCCNS(=O)(=O)c1ccc(Cl)cc1)Nc1ccc(-n2cc(-c3ccncc3)c(-c3ccc(Cl)c(O)c3)n2)cc1	42%	41%	76.4%	13.7%	37.3%	40.6%	28.4%	1.59% (active)	16.4%
COc1cc(/C=C/c2cc(/C=C/c3ccc(O)c(OC)c3)[nH]c(=O)n2)ccc1O	62.8%	76.2%	70.8%	69.7%	33.7%	54.6%	71.7%	82.6%	51.8%
CC(C)CCN(CCC(C)C)CC(=O)Nc1ccc(S(=O)(=O)c2ccc(NC(=O)CN(CCC(C)C)CCC(C)C)cc2)cc1	46.3%	76.7%	67.5%	48.2%	75%	-64.6% (active)	53.7%	18%	29.6%
COc1cc(/C=C/c2cc(/C=C/c3ccc(O)c(OC)c3)nc(N)n2)ccc1O	-2.79% (active)	11.7%	4.85% (active)	5.54% (active)	-21.2% (active)	-41.3% (active)	10.1%	-58.9% (active)	-50.4% (active)
CCOC(=O)C1=CSC2=NC3=C(CCC/C3=C\c3cc(OC)c(OC)c(OC)c3)C(c3cc(OC)c(OC)c(OC)c3)N12 (stereo unspecified)	52.3%	67.5%	74.5%	23.3%	84.8%	95.4%	65.1%	91.3%	52.7%
CCN(CCCNc1cc2c(c(N)c1S(=O)(=O)O)C(=O)c1ccccc1C2=O)c1ccccc1	89.3%	84.4%	92.1%	102%	112%	96.3%	104%	96.3%	109%
O=[N+]([O-])c1ccc2ncccc2c1Cl	86.7%	109%	44.5%	93.1%	99%	41.3%	99.9%	63.5%	-69.2% (active)
OCC1OC(n2cnc3c(NCc4ccco4)ncnc32)C(O)C1O (stereo unspecified)	18%	51.8%	43.2%	23.1%	-10.8% (active)	23.8%	22.2%	18.2%	19.6%
COc1cc(/C=C2\CCCC3=C2NC(N)=NC3c2cc(OC)c(OC)c(OC)c2)cc(OC)c1OC (stereo unspecified)	11.6%	-61% (active)	17.8%	-42.6% (active)	-1% (active)	-38% (active)	-28.4% (active)	-20.1% (active)	-0.149% (active)
S=C(SSC(=S)N(c1ccccc1)c1ccccc1)N(c1ccccc1)c1ccccc1	100%	99.2%	97.6%	106%	86.2%	81.1%	82%	105%	132%
COc1ccc(C(=O)N/N=C/c2cc(C(F)(F)F)ccc2Cl)cc1	81.3%	82.3%	107%	99.8%	90.2%	82.1%	97.4%	104%	104%
CNS(=O)(=O)Oc1ccc(-c2ccc3occc3c2)cc1	95.1%	93.8%	102%	104%	91.8%	84%	93.3%	99.1%	111%
